# Inconclusive results are not listed. A call without a number means that no potency is given here. Activity calls are given as the source filed them. The call rests on the fitted dose curve; in most records, active means well fitted curve in the direction sought with a large enough effect; inconclusive means small, poorly fitted or top-dose-only effect, or another doubt; inactive means no such curve, though single readings can be large; an effect the other way counts as inactive or inconclusive.
# What was measured:
# [1] = qHTS to identify inhibitors of the type 1 interferon - major histocompatibility complex class I in skeletal muscle: primary screen against the NCATS LOPAC collection (AID 1347405);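 further: lytic HiBiT luminescence reporting HLA-B protein level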; further: potency means the concentration at half of the fitted maximal effect
# In short: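 Cells: C25cl48 human myoblasts, HiBiT-tagged HLA-B*08:01, stimulated with IFN-beta 4.0 ng/ml. Compounds are titrated 1:4.3 over 7 points from 46 uM final and incubated 24 hrs; endogenous MHC class I is quantified by HiBiT lytic luminescence.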
# [2] = qHTS for inhibitors of adenylyl cyclases using a fission yeast platform: a pilot screen against the NCATS LOPAC library (AID 1347410)
# In short: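 Fission yeast qHTS: CHP2027 cells (AC9-GNAS-PDE4D2, fbp1-GFP), 5x10^6 cells/mL working density, EMM + His/Lys/Ura; LOPAC at up to 57 µM final; 18 h dark, 30C; GFP by laser cytometry. DPI positive control, DMSO vehicle.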
# [3] = Validation qHTS assay for inhibitors of Activation Induced Cytidine Deaminase (AID): UDG Counterscreen signal (AID 1347427)
# In short: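 Counterscreen read of UDG activity (2 U/mL, 4/3x) in the FRET deamination format with AID (1 uM, 4/3x), DJC20/DJC23 substrates (250 nM, 4x), 4 h at room temperature. NaOH stop, fluorescence at 560 ex/665 em.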
# [4] = qHTS to identify inhibitors of the type 1 interferon - major histocompatibility complex class I in skeletal muscle: primary screen against the NCATS Pharmaceutical Collection (AID 1347407);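 further: luminescence of HiBiT knocked into endogenous HLA-B as interferon-induced MHC class I level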
# In short: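 Luminescence from HiBiT-tagged endogenous HLA-B*08:01 served as the read-out of IFN-beta-induced MHC class I in CRISPR-engineered C25cl48 myoblasts. Cells received 4 ng/ml IFN-beta plus compound (high final 46 uM, […]) for 24 h.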
# [5] = qHTS to identify inhibitors of the type 1 interferon - major histocompatibility complex class I in skeletal muscle: primary screen against the NCATS Mechanism Interrogation Plate v5.0 (MIPE) Libary (AID 1347411); further: nearly all actives have a fitted effect of over 65% in size
# In short: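 Cells were genome-edited human myoblasts carrying a HiBit tag on endogenous HLA-B. They were treated with IFN-beta (4.0 ng/ml) and titrated compounds (top 46 uM) for 24 hrs before lytic HiBiT detection.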
# [6] = molecular target: Protein phosphatase 1D (Homo sapiens) (UniProt O15297); assay: RapidFire Mass Spectrometry qHTS Assay for Modulators of WT P53-Induced Phosphatase 1 (WIP1) (AID 1347424);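 further: amount of dephosphorylated VEPPL-S-QETFS peptide product formed by WIP1; series mostly up to about 63 µM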
# Sequence of Protein phosphatase 1D (Homo sapiens) (O15297 whole entry, looked up): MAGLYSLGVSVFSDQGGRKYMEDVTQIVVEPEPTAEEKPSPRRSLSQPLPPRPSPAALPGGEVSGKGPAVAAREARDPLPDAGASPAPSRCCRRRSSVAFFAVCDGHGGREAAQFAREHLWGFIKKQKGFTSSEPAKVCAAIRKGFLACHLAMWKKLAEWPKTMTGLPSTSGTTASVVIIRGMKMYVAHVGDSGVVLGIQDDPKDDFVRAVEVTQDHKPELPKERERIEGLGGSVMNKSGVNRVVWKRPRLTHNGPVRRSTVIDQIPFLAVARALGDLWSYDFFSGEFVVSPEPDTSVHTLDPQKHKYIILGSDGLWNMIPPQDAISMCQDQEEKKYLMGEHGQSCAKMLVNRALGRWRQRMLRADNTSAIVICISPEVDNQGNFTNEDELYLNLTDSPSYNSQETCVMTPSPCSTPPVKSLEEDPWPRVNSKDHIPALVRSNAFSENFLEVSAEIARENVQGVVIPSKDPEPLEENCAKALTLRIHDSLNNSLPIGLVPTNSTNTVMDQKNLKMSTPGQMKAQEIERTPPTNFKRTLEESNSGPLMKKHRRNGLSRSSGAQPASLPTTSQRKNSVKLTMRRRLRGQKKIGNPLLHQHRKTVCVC
# In short: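 10 nM WIP1 preincubated with compounds 1 hr at room temperature in pH 7.5 Tris buffer with 30 mM MgCl2, 1 mM TCEP; 2 uM VEPPL-pS-QETFS phosphopeptide for 5 min, formic acid quench; dephosphorylated product quantified by RapidFire MS against labelled standard.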
# [7] = molecular target: Protein phosphatase 1D (Homo sapiens) (UniProt O15297); assay: Rhodamine-PBP qHTS Assay for Modulators of WT P53-Induced Phosphatase 1 (WIP1) (AID 1347425)
# In short: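 The read-out is the change in Rhodamine-PBP fluorescence (f1 - f0, ex 525/em 598 nm) as Pi is released, read each minute for 11 min. Final reaction: 5 nM WIP1, 10 uM phosphopeptide VEPPL-pS-QETFS, 10 uM Rh-PBP, 50 mM Tris-HCl pH 7.5, 30 mM MgCl2. Compound was preincubated with enzyme for 1 hour at room temperature.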
smiles,measurement,setting,value
CC(C)(C)c1ccc(S(=O)(=O)/C=C/C#N)cc1,Potency,[1],7.08 µM (active)
same,outcome,[2],inactive
same,Potency,[3],inactive
O=[N+]([O-])c1ccc(CSc2ncnc3c2ncn3[C@@H]2O[C@H](CO)[C@@H](O)[C@H]2O)cc1,Potency,[1],inactive
same,outcome,[2],inactive
same,Potency,[3],inactive
CC(C(=O)O)c1ccc2c(c1)[nH]c1ccc(Cl)cc12 (configuration not stated),Potency,[4],inactive
COc1cc2c(CCNC(C)=O)c[nH]c2cc1Cl,Potency,[1],inactive
same,outcome,[2],inactive
same,Potency,[3],inactive
COC(=O)c1c(C)[nH]c(C)c1C(=O)c1ccccc1Cc1ccccc1,Potency,[1],inactive
same,outcome,[2],inactive
same,Potency,[3],inactive
CN(C)CCC(c1ccc(Cl)cc1)c1ccccn1 (configuration not stated),Potency,[1],inactive
same,outcome,[2],inactive
same,Potency,[3],inactive
NC(=O)C(=O)O,Potency,[1],inactive
same,outcome,[2],inactive
same,Potency,[3],inactive
O=C(O)CCCC[C@@H]1CCSS1,Potency,[1],inactive
same,outcome,[2],inactive
same,Potency,[3],inactive
Cc1ccc(S(=O)(=O)/C=C/C#N)cc1,Potency,[1],12.6 µM (active)
same,outcome,[2],inactive
same,Potency,[3],inactive
O=C(O)c1cc([N+](=O)[O-])ccc1NCCCc1ccccc1,Potency,[1],inactive
same,outcome,[2],inactive
same,Potency,[3],inactive
C[N+]1(C)[C@@H]2CC(OC(=O)[C@H](CO)c3ccccc3)C[C@H]1[C@@H]1O[C@@H]12 (some centres not stated),Potency,[4],inactive
same,Potency,[5],inactive
same,Potency,[6],inactive
same,outcome,[7],inactive
O=Cc1ccc(O)c(O)c1O,Potency,[4],inactive
NC(=S)c1ccc[n+]([C@@H]2O[C@@H](COP(=O)([O-])OP(=O)(O)OC[C@H]3O[C@@H](n4cnc5c(N)ncnc54)[C@H](OP(=O)(O)O)[C@@H]3O)C(O)C2O)c1 (some centres not stated),Potency,[1],inactive
same,outcome,[2],inactive
same,Potency,[3],inactive
COc1cccc(C(=O)NCCN2CCN(c3ccc(Cl)cc3)CC2)c1,Potency,[1],inactive
same,outcome,[2],inactive
same,Potency,[3],inactive
CC(C)NC[C@H](O)COc1cccc2[nH]ccc12,Potency,[1],inactive
same,outcome,[2],inactive
same,Potency,[3],inactive
O=C(c1ccc(Cl)cc1)N1CCN(c2ccc([N+](=O)[O-])c3ncccc23)CC1,Potency,[1],inactive
same,outcome,[2],inactive
same,Potency,[3],inactive
C[N+]1(C)CCC(OC(=O)C(c2ccccc2)c2ccccc2)CC1,Potency,[1],inactive
same,outcome,[2],inactive
same,Potency,[3],inactive
CCCC(=O)OC[C@@H](OC(=O)CCC)[C@@H](OC(=O)CCC)[C@H](Cn1c2nc(=O)[nH]c(=O)c-2nc2cc(C)c(C)cc21)OC(=O)CCC,Potency,[4],inactive
Cn1cc(C2=C(c3ccc(Cl)cc3Cl)C(=O)NC2=O)c2ccccc21,Potency,[1],inactive
same,Potency,[3],inactive
NCCCS(=O)(=O)O,Potency,[1],inactive
same,outcome,[2],inactive
same,Potency,[3],inactive
CNC(=O)[C@H]1O[C@@H](n2cnc3c(NCc4ccc(N)cc4)ncnc32)[C@H](O)[C@@H]1O,Potency,[1],inactive
same,outcome,[2],inactive
same,Potency,[3],inactive
CCCCCCCCCCCCCCCC(=O)OC(CC(=O)O)C[N+](C)(C)C (configuration not stated),Potency,[1],inactive
same,outcome,[2],inactive
same,Potency,[3],inactive
CC(C)CC(NP(=O)(O)O[C@@H]1O[C@@H](C)[C@H](O)[C@@H](O)[C@H]1O)C(=O)NC(Cc1c[nH]c2ccccc12)C(=O)O (some centres not stated),Potency,[1],inactive
same,outcome,[2],inactive
same,Potency,[3],inactive
O=C(O)c1ccccc1Nc1cccc(C(F)(F)F)c1,Potency,[4],inactive
CSc1nc(N)c2ncn([C@@H]3O[C@H](COP(=O)(O)OP(=O)(O)OP(=O)(O)O)[C@@H](O)[C@H]3O)c2n1,Potency,[1],inactive
same,outcome,[2],inactive
same,Potency,[3],inactive
O=C(/C=C/c1ccc(O)c(O)c1)OCCc1ccccc1,Potency,[1],inactive
same,outcome,[2],inactive
same,Potency,[3],inactive
N=c1ccn2c(n1)O[C@H]1[C@H](O)[C@@H](CO)O[C@H]12,Potency,[1],inactive
same,outcome,[2],inactive
same,Potency,[3],inactive
Cc1ccc(O)c(N=Nc2ccccc2)n1,Potency,[1],inactive
same,outcome,[2],inactive
same,Potency,[3],inactive
NC(=O)C1=CN(C2OC(COP(=O)(O)OP(=O)(O)OC[C@H]3O[C@@H](n4cnc5c(N)ncnc54)[C@H](OP(=O)(O)O)[C@@H]3O)C(O)C2O)C=CC1 (some centres not stated),Potency,[1],inactive
same,outcome,[2],inactive
same,Potency,[3],inactive
Fc1ccc(C(OCCCc2cnc[nH]2)c2ccc(F)cc2)cc1,Potency,[1],inactive
same,outcome,[2],inactive
same,Potency,[3],inactive
Nc1nc(Nc2ccccc2)nc2c1ncn2[C@@H]1O[C@H](CO)[C@@H](O)[C@H]1O,Potency,[1],inactive
same,outcome,[2],inactive
same,Potency,[3],inactive
CN1[C@@H](CC(=O)c2ccccc2)CCC[C@H]1C[C@H](O)c1ccccc1,Potency,[1],inactive
same,outcome,[2],inactive
same,Potency,[3],inactive
CN1CCc2ccccc2Cc2[nH]c3ccccc3c2CC1,Potency,[1],inactive
same,outcome,[2],inactive
same,Potency,[3],inactive
O=C(O)c1cc(=O)c2c(Cl)cc(Cl)cc2[nH]1,Potency,[1],inactive
same,outcome,[2],inactive
same,Potency,[3],inactive
O=C1/C(=C/c2ccsc2)CC/C1=C\c1cccs1,Potency,[1],inactive
same,outcome,[2],inactive
same,Potency,[3],inactive
Cc1cc(NC2CCCCC2)nc(-n2nc(C)cc2C)n1,Potency,[1],inactive
same,outcome,[2],inactive
same,Potency,[3],inactive
O=C(O)CC[C@@H](C(=O)O)N1C(=O)c2ccccc2C1=O,Potency,[1],inactive
same,outcome,[2],inactive
same,Potency,[3],inactive
Clc1ccc(N2CCN(Cc3cc4ccccn4n3)CC2)cc1,Potency,[1],inactive
same,outcome,[2],inactive
same,Potency,[3],inactive
CNC(=O)[C@H]1O[C@@H](n2cnc3c(NCc4cccc(I)c4)ncnc32)[C@H](O)[C@@H]1O,Potency,[1],inactive
same,outcome,[2],inactive
same,Potency,[3],inactive
CC1(C)S[C@@H]2[C@H](NC(=O)[C@H](N)c3ccccc3)C(=O)N2[C@H]1C(=O)O,Potency,[4],inactive
same,Potency,[6],inactive
same,outcome,[7],inactive
Nc1nc2ccc([N+](=O)[O-])cc2s1,Potency,[4],inactive
same,Potency,[6],inactive
Cc1c(N)c(=O)n(-c2ccccc2)n1C,Potency,[4],inactive
same,Potency,[6],inactive
same,outcome,[7],inactive
